Assay results: the supplement of paper PMC10933113
Structures can show the parent of a compound that is named as a salt. ± gives the uncertainty stated by the source.

Experiments:
THP-1 [1] = assay: CD54 surface expression induction over DMSO control (% over DMSO); higher = stronger dendritic cell activation; settings: exposure time: 24 h
Protocol: (§1)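 hCLAT-like CD54 and CD86 surface expression on THP1 cells after 24 h exposure at a single concentration (highest non-cytotoxic concentration, or 100-200 µM if not cytotoxic). Flow cytometry (iQue) was run on 5,000 live cells.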

THP-1 [2] = assay: CD86 surface expression induction over DMSO control (% over DMSO); higher = stronger dendritic cell activation; settings: exposure time: 24 h
Protocol: as §1

Row | SMILES | CD54 surface expression induction (THP-1 [1]) | CD86 surface expression induction (THP-1 [2])
1 | c1ccc2cc3c(ccc4ccccc43)cc2c1 [Benz(a)anthracene] (200 µM) | -2.28 ± 4.7 | –
2 | O=C1OC(OC(=O)c2cccnc2Nc2cccc(C(F)(F)F)c2)c2ccccc21 (stereo not given) [Talniflumate] (100 µM) | 1.7 ± 0.62 | –
3 | Clc1ccccc1-c1nc(-c2ccncc2)no1 [Pifexole] (100 µM) | -5.59 ± 1.4 | –
4 | CN(C)c1ccc(SC#N)cc1 [4-(Dimethylamino)phenylthiocyanate] (10 µM) | -9.74 ± 4.1 | -14.3 ± 7
5 | Nc1ccc(Nc2ccccc2)cc1 [N-Phenyl-1,4-benzenediamine] (200 µM) | 46.9 ± 11 | –
6 | CC(C)C[C@H](NC(=O)[C@H](Cc1ccccc1)NC(=O)c1cnccn1)B(O)O [Bortezomib] (10 µM) | 28.8 ± 9.9 | –
7 | Cc1occc1S [2-Methyl-3-furanthiol] (200 µM) | 36.6 ± 1.1 | –
8 | C#CCN(C)CCCOc1ccc(Cl)cc1Cl [Clorgyline hydrochloride] (100 µM) | -7.99 ± 0.71 | –
9 | CC(C)(C)c1ccc(C(=O)CCCCl)cc1 [4'-Tert-butyl-4-chlorobutyrophenone] (100 µM) | -1.36 ± 1.9 | -2.04 ± 0.44
10 | CC(C)=CCOc1ccc(/C=C/C(=O)c2ccc(OCC=C(C)C)cc2OCC(=O)O)cc1 [Sofalcone] (100 µM) | -27.7 ± 3.9 | -6.95 ± 7.2
11 | COc1cccc2c1C(=O)c1c(O)c3c(c(O)c1C2=O)C[C@@](O)(C(=O)CO)C[C@@H]3O[C@H]1C[C@H](N)[C@H](O)[C@H](C)O1 [Doxorubicin*] (10 µM) | 187 ± 27 | 218 ± 96
12 | CC(=O)Oc1ccc(C(c2ccc(OC(C)=O)cc2)c2ccccn2)cc1 [Bisacodyl] (100 µM) | -7.9 ± 29 | 26.6 ± 55
13 | O=C(O)c1cn(C2CC2)c2cc(N3CCNCC3)c(F)cc2c1=O [Ciprofloxacin] (100 µM) | -14.9 ± 5.8 | -5.55 ± 6.9
14 | CC1=C(/C=C/C(C)=C/C=C/C(C)=C/C=O)C(C)(C)CCC1 [13-cis-Retinal (Vitamin A aldehyde)] (100 µM) | 188 ± 9.3 | –
15 | CC(C)(C)OC(=O)c1ccc(O)cc1 [tert-Butyl 4-hydroxybenzoate] (100 µM) | 1.75 ± 0.96 | –
16 | O=C(NS(=O)(=O)/C=C/c1cccs1)c1ccc(F)cc1Br (200 µM) | 4.11 ± 1.7 | –
17 | O=C1Nc2ccccc2C1(c1ccc(O)cc1)c1ccc(O)cc1 [Oxyphenisatin] (100 µM) | 15.6 ± 12 | –
18 | CCCCCCCC/C=C\CCCCCCCC(=O)N(C)CC(=O)O [Oleyl sarcosine] (100 µM) | 6.04 ± 0.79 | –

Row | SMILES | CD54 surface expression induction (THP-1 [1]) | CD86 surface expression induction (THP-1 [2])
19 | O=C(O)Cn1c(C(=O)Nc2nc(-c3ccccc3Cl)cs2)cc2ccccc21 [Lintitript] (100 µM) | 1.24 ± 1.1 | -2.3 ± 0.27
20 | CCCCC1C(=O)N(c2ccccc2)N(c2ccc(O)cc2)C1=O (stereo not given) [Oxyphenbutazone] (10 µM) | 2.37 ± 6.7 | –
21 | O=C1c2cccc(O)c2C(=O)c2c(O)cc(CO)cc21 [Aloe-emodin] (100 µM) | 24.6 ± 18 | –
22 | O=C(Nc1ccccc1)c1cc([N+](=O)[O-])ccc1Cl [2-Chloro-5-nitro-N-phenylbenzamide] (200 µM) | 4.72 ± 3.4 | –
23 | COc1cc(Nc2c(C#N)cnc3cc(OCCCN4CCN(C)CC4)c(OC)cc23)c(Cl)cc1Cl [Bosutinib] (100 µM) | -7.93 ± 2.6 | –
24 | O=C(CS)Nc1ccccc1 [Thioglycolic acid anilide] (300 µM) | 24 ± 1.8 | –
25 | CCC1OCC(COc2ccc(Oc3ccccc3)cc2)O1 (stereo not given) [Diofenolan] (10 µM) | -6.06 ± 5.8 | –
26 | O=C(Oc1ccccc1)c1ccccc1O [Phenyl salicylate] (200 µM) | -8.79 ± 7.5 | –
27 | CCC(=O)C=Cc1ccc(OC)cc1 [1-(4-Methoxyphenyl)-1-pentene-3-one] (200 µM) | -15.2 ± 1.7 | –
28 | O=C1c2ccccc2C(=O)C1c1ccc2ccccc2n1 [D & C Yellow II] (10 µM) | -4.43 ± 3.6 | –
29 | C/C=C/C=C/CCCCCCCO [Codlelure] (200 µM) | -18.9 ± 4 | -13 ± 6
30 | Clc1ccc(C(Cn2ccnc2)OCc2ccc(Sc3ccccc3)cc2)c(Cl)c1 (stereo not given) [Fenticonazole nitrate] (100 µM) | 21.1 ± 8.7 | –
31 | CCN(CC)CCOc1ccc2c(c1)C(=O)c1cc(OCCN(CC)CC)ccc1-2 [Tilorone] (200 µM) | 79.8 ± 17 | –
32 | COP(=O)(O)OP(=O)(O)OC [Dimethyl dihydrogen diphosphate] (200 µM) | -11.2 ± 2.4 | -3.42 ± 3.5
33 | Cc1ccc(O)c2ncccc12 [Tiliquinol] (10 µM) | 26.6 ± 6.2 | –
34 | CC(C)NC(=O)c1ccc(C=O)cc1 [N-isopropyl-4-formylbenzamide] (100 µM) | -11.6 ± 1.7 | –
35 | CCCCCCCCCCCC(=O)NCCCN(C)C [N-[3-(Dimethylamino)propyl]dodecanamide] (200 µM) | 14.4 ± 11 | –
36 | CC(C)(C)c1ccc(S)cc1 [4-tert-Butylbenzenethiol] (200 µM) | 38.6 ± 14 | –
